Measurements: PubChem BioAssay AID1721 (National Center for Advancing Translational Sciences (NCATS), 2009)
The campaign covered roughly 290,000 compounds. About 1,100 (0.38%) were called active. The list comes from a sample in which actives are over-represented; it also holds similar structures and randomly drawn compounds. A call without a number means that no potency is given here. Unmarked numbers belong to inactive results. Calls come from the whole dose curve; as a rule, active = well fitted inhibition curve with a large enough effect; inconclusive = small, poorly fitted or top-dose-only effect, or another doubt; inactive = no such curve, though single readings can be large or run the other way.

What follows are molecules tested against Pyruvate kinase (Leishmania mexicana) (UniProt Q27686) (assay: qHTS Assay for Inhibitors of Leishmania Mexicana Pyruvate Kinase (LmPK)). Conditions: purified LmPK, Kinase-Glo ATP luminescence, 1 h; series mostly up to 57.5 µM.
Source text: NIH Chemical Genomics Center [NCGC] Malcolm Walkinshaw, Hugh Morgan, Linda Gilmore University of Edinburgh, UK MLPCN Grant: 1 R03 MH085697-01 NCGC Assay Overview: Pyruvate kinase (L. Mexicana) (LmPK) enzyme was supplied as a highly purified (>95% pure) sulphate-free preparation from University of Edinburgh, UK and assayed for its ability to generate ATP from ADP using phosphoenolpyruvate (PEP) as a substrate. ATP generation was detected in a coupled reaction by luciferase-mediated luminescence, an ATP-dependent process. […] The enzyme was assayed at an intermediate level of activity to screen for both inhibitors and activators.
NCGC Assay Protocol Summary: Three uL of enzyme mix (kept on ice) in assay buffer (50 mM Imidazole pH7.2, 50 mM KCl, 7 mM MgCl2, 0.01% Tween 20, 0.05% BSA) containing PEP (0.5 mM final concentration) and LmPK (0.1 nM final concentration) was dispensed into white solid bottom 1,536 well microtiter plates. 23 nL of compound were delivered by a pin tool and 1 uL of ADP mix in assay buffer (r.t; 0.1 mM final ADP concentration) was added. Plates were incubated at room temperature for 1 hour. Two uL of detection mix (Kinase-Glo, Promega; at 4 degree Celsius protected from light) was added and luminescence read by a ViewLux (Perkin Elmer) at 1 second exposure/plate. Data were normalized to the uninhibited and AC100 inhibition (no enzyme). To monitor activation, the first column contained a five-fold concentration of LmPK (0.5 nM).
Potency is the fitted concentration of half-maximal effect.

Chain of Pyruvate kinase (Leishmania mexicana) (Q27686 whole entry, looked up): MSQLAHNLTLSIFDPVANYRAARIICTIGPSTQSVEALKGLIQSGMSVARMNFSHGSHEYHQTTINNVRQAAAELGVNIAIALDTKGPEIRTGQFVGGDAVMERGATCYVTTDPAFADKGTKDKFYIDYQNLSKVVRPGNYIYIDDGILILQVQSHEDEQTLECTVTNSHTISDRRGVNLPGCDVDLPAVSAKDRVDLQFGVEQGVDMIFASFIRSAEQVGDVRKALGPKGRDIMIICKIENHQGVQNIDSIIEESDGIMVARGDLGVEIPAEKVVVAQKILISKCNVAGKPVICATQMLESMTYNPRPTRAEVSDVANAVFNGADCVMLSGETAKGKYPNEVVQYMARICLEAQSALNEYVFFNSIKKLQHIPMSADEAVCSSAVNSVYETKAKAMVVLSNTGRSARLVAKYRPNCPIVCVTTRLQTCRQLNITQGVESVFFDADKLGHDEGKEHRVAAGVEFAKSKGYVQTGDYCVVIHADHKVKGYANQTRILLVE

SMILES | Potency | activity change, negative = inhibition
C=CCOc1ccc(C(=O)Nc2ccccc2C(=O)N2CCCC2)cc1 | inactive | –
O=C1CSC(c2ccccc2)N1c1nc(-c2ccc(Cl)cc2Cl)cs1 (stereo not drawn) | inactive | –
O=C(Cn1c(=S)nc2ccccn21)N1CCc2ccccc2C1 | inactive | –
O=C(NCc1ccccc1)C1CCN(C(=O)Cc2ccccc2)CC1 | inactive | –
Cc1occc1C(=O)Nc1cccc(Cn2cccn2)c1 | inactive | –
O=C(NCCCNC(=O)c1ccccc1Cl)c1cnccn1 | inactive | –
Cc1ccnc(NC(=O)c2ccoc2C)c1 | 11.2 µM (active) | –
Cn1cc([N+](=O)[O-])c(C(=O)Nc2cnn(Cc3ccc(F)cc3)c2)n1 | inactive | –
CN1CCN(C(=O)C(=O)c2cn(CC(=O)N3CCCC3)c3ccccc23)CC1 | inactive | –
COc1ccc(C(=O)C[n+]2ccc(C)cc2)cc1 | inactive | –
Cc1nc(NC(=O)c2ccc3c(c2)OCCO3)ccc1Br | inactive | –
Cc1ccc(O)c(/C=N/NC(=O)COc2ccc3c(C)cc(=O)oc3c2)c1 | inactive | –
c1ccc(-c2noc(-c3cccs3)n2)nc1 | 11.2 µM (active) | –
CC(=O)C1=C(C)NC(=O)NC1c1ccc2c(c1)OCO2 (stereo not drawn) | inactive | –
COc1nc(-c2ccc(Cl)cc2)ccc1-c1noc(-c2cccs2)n1 | inactive | –
c1ccc2[nH]c(-c3nc4ccccc4[nH]3)nc2c1 | 8.91 µM (active) | –
COc1ccccc1Cc1nc(-c2ccc(C)cc2)no1 | inactive | –
CN1CCN(c2ccc(NC(=O)c3ccccc3)cc2)CC1 | inactive | –
COc1cc(CO)ccc1OCC(=O)Nc1cccc2ccccc12 | inactive | –
Cc1ccc(C(=O)O/N=C(\N)c2ccccn2)cc1Cl | inactive | –
COc1ccc(-c2nc3cc([N+](=O)[O-])ccc3o2)cc1OC | inactive | –
COc1ccc2oc(=O)c(C(=O)N3CCCC3)cc2c1 | inactive | –

SMILES | Potency | activity change, negative = inhibition
O=C(Nc1ccccc1)c1ccc2c(c1)OCO2 | 15.8 µM (active) | –
COc1ccc(C(=O)Nc2ccc(F)cc2F)cc1 | 14.1 µM (active) | –
CN(C)N1C(N)=C(C#N)C(c2ccc(Br)cc2)C2=C1CCCC2=O (stereo not drawn) | inactive | –
O=C(Nc1nnc(C2CC2)s1)c1ccccn1 | 25.1 µM (active) | –
CC1CC(C)CN(c2ccc(S(=O)(=O)N3CCOCC3)cc2)C1 (stereo not drawn) | inactive | –
COc1ccccc1OCc1nc2ccccc2s1 | 15.8 µM (active) | –
COc1cccc(-c2nc3cc(C)ccc3o2)c1 | 14.1 µM (active) | –
Cc1cccc(NC(=O)C2CCCN(C(=O)Nc3ccc(F)cc3)C2)c1C (stereo not drawn) | inactive | –
O=C(COc1ccc(S(=O)(=O)Nc2cccc(C(F)(F)F)c2)cc1)N1CCOCC1 | inactive | –
COc1ccc(-c2nc(-c3ccccc3)no2)c(OC)c1 | 14.1 µM (active) | –
Cc1ccc(NS(=O)(=O)c2c(C)[nH]c(C)c2C(=O)N2CCCCC2)c(C)c1 | inactive | –
CCOc1cccc(/C=N/N2C(=O)CSC2=S)c1O | inactive | –
COc1ccc2oc(-c3cccc(NC(=O)CSc4ccc(Cl)cc4)c3)nc2c1 | inactive | –
C[C@H]1Cc2c(-c3ccccc3)nc3c(c2CO1)CN(S(=O)(=O)c1ccc(Cl)c2nonc12)CC3 | – | 1.27% [at 11.5 µM]
O=C(Nc1cccc(S(=O)(=O)Nc2ccc(Cl)cc2)c1)c1ccc2c(c1)OCCO2 | inactive | –
Clc1ccc(-c2cc(-c3ccccn3)on2)c(Cl)c1 | 15.8 µM (active) | –
COCCn1cnc2c1c(=O)n(Cc1ccc(Br)cc1)c(=O)n2Cc1ccccc1 | inactive | –
O=C(Nc1ccc(Cl)cn1)c1ccc2c(c1)OCCO2 | 28.2 µM (active) | –
COc1ccccc1CN1CCNC(=O)C1CC(=O)N(C)CC1CCOCC1 (stereo not drawn) | inactive | –
COc1cnc(-c2ccccn2)nc1Oc1ccc(C(C)(C)C)cc1 | inactive | –
COc1ccc(-c2cn3cccnc3n2)cc1 | inactive | –
COc1ccc(OCCC(=O)c2ccc(OC)cc2)cc1 | inactive | –

SMILES | Potency | activity change, negative = inhibition
CC1(C(=O)O)CCC(C(=O)Nc2ccc(Cl)c(Cl)c2)C1(C)C (stereo not drawn) | inactive | –
O=C(/C=C/NCc1ccc(F)cc1)c1ccccc1 | inactive | –
Nc1ncc(-c2cc3ccccc3oc2=O)s1 | 11.2 µM (active) | –
C=CCN1c2ccccc2[C@]23C[C@@H](C(=O)OC)N(S(=O)(=O)c4ccc([N+](=O)[O-])cc4)C2=NC(C(=O)OC)=C(C(=O)OC)[C@H]13 | – | -3.12% [at 11.5 µM]
O=C(NCc1ccccc1Cl)C1CCN(c2ncnc3c2nc2n3CCCCC2)CC1 | inactive | –
CCCCCC(=O)NC(=S)NNC(=O)c1ccc([N+](=O)[O-])cc1 | 31.6 µM (active) | –
Cc1ccc(-c2nc3ccccc3[nH]2)cc1NC(=O)c1sc2ccccc2c1Cl | inactive | –
O=C(CN1CCCCCC1)Nc1ccc(Br)cc1[N+](=O)[O-] | inactive | –
COC(=O)C1=C(C(=O)OC)[C@@H]2N(C)c3ccccc3[C@@]23C[C@@H](C(=O)OC)N(S(=O)(=O)c2ccc(Br)cc2)C3=N1 | – | -0.27% [at 11.5 µM]
COC(=O)C1=C(C(=O)OC)[C@@H]2Nc3ccccc3[C@@]23C[C@@H](C(=O)OC)N(S(=O)(=O)c2ccc([N+](=O)[O-])cc2)C3=N1 | – | -0.378% [at 11.5 µM]
Brc1ccc2nc(N3CCCC3)sc2c1 | – | -0.864% [at 11.5 µM]
COc1ccc(C(=O)O/N=C(\N)c2ccccn2)cc1[N+](=O)[O-] | inactive | –
Cc1cccc(N2CCN(S(=O)(=O)c3ccc4[nH]c(=O)c(=O)[nH]c4c3)CC2C)c1 (stereo not drawn) | inactive | –
COc1cccc(CCNC(=O)c2cccc(NC(=O)C3=C(C)OCCS3)c2)c1 | inactive | –
CC(C)N(C(=O)c1ccc(-c2ccccc2F)cc1)C(C)C | inactive | –
O=C(Nc1ccccc1)c1ccc2c(c1)OCCCO2 | inactive | –
O=C(c1ccc(F)cc1)n1cc(C(=S)N2CCOCC2)c2ccccc21 | inactive | –
CN(C)C(=O)Cn1c(=O)n(S(=O)(=O)c2ccccc2)c2ccccc21 | inactive | –
S=c1[nH]ccn1-c1ccc(Cl)cc1 | 25.1 µM (active) | –
N/C(=N\OC(=O)Cc1ccc([N+](=O)[O-])cc1)c1ccccn1 | inactive | –
CCOC(=O)C(C)n1cnc2c(nnn2-c2ccc(F)cc2)c1=O (stereo not drawn) | inactive | –
COc1cccc(C(=O)Nc2ccc(N3CCN(C(=O)c4ccco4)CC3)cc2)c1 | inactive | –

SMILES | Potency | activity change, negative = inhibition
CC(=O)N(C1=C(Cl)C(=O)c2ccccc2C1=O)c1ccc(C(=O)O)cc1 | 4.47 µM (active) | –
COc1ccc(NC(=O)c2cc(-c3ccc(C)cc3)on2)cc1 | inactive | –
Oc1ccc(N=Nc2nccs2)c(O)c1 | 25.1 µM (active) | –
CC(C)CC(=O)NC(=S)NNC(=O)c1cccc([N+](=O)[O-])c1 | inactive | –
CC1(C)Cc2c(sc(NC(=O)C(=O)N3CCOCC3)c2C#N)CO1 | inactive | –
CC(=O)Nc1ccc(NS(=O)(=O)c2ccc3c(c2)NC(=O)CC(=O)N3)cc1 | inactive | –
COc1ccc(Br)cc1C(=O)NC(=S)Nc1cc(-c2nc3ccccc3[nH]2)ccc1C | inactive | –
O=c1oc2ccccc2cc1-c1csc(Nc2ccc(O)cc2)n1 | inactive | –
CC(=O)Nc1ccc(NC(=O)c2ccc3c(c2)C(=O)N(c2ccccc2C)C3=O)cc1 | inactive | –
N=c1oc2ccccc2cc1C(=O)N/N=C/c1ccccc1 | 8.91 µM (active) | –
Cc1cc(CN(C)C(=O)c2cc(COc3ccc(C)c(C)c3)on2)n[nH]1 | inactive | –
CCOc1ccc(N(CC(=O)Nc2cccc(OC)c2)S(C)(=O)=O)cc1 | inactive | –
N#C/C(=C\C1=C(N2CCOCC2)C(=C\c2ccccc2)/CC1)C(=O)Nc1ccccc1F | inactive | –
CC1(C(=O)NNC(=S)NCC2CCCO2)CC1(Cl)Cl (stereo not drawn) | inactive | –
O=S(=O)(c1ccc(F)cc1)N1CCN=C1SCc1cccc(F)c1 | inactive | –
Cc1cccc(NC(=O)c2cc(S(=O)(=O)N3CCC4(CC3)OCCO4)ccc2F)c1 | inactive | –
COc1cccc(/C=C/c2ccc3ccccc3n2)c1OC(C)=O | 25.1 µM (active) | –
CCOC(=O)c1c(S(=O)(=O)Nc2cccc(Cl)c2)c(C)n(C)c1C | inactive | –
COc1cccc(C(=O)NNC(=O)c2cccc(F)c2)c1 | inactive | –
COc1ccc(Sc2nc(-c3ccccc3)ncc2OC)cc1 | inactive | –
COc1cc(C(=O)N/C(=C\c2cn(C)c3ccccc23)C(=O)N2CCOCC2)cc(OC)c1OC | inactive | –
Cc1occc1C(=O)Nc1nnc(-c2ccncc2)s1 | inactive | –

SMILES | Potency | activity change, negative = inhibition
CC(=O)Nc1ccc(NC(=O)CN2C(=O)COc3ccc(S(=O)(=O)N4CCCCC4)cc32)cc1 | inactive | –
COc1cc2c(C(=O)N(C)c3cc(Cl)ccc3OC)cn(C)c(=O)c2cc1OC | inactive | –
O=C(Nc1cccc([N+](=O)[O-])c1)c1ccc2c(c1)OCO2 | inactive | –
COc1cccc(C(=O)Nc2ccc(N3CCCC3)cc2)c1 | 14.1 µM (active) | –
O=C(NCc1cccnc1)c1cccc(-c2cc3ccccc3oc2=O)c1 | inactive | –
CCCn1c(C(C)Nc2nc(-c3ccc(C)cc3)cs2)nc2cc(Cl)c(N3CCCCC3)cc21 (stereo not drawn) | inactive | –
CCOc1ccc(NC(=O)COc2ccc(S(=O)(=O)N3CCCC3)cc2)cc1 | inactive | –
O=C(O)CCN=C1CCc2ccccc2N1 | inactive | –
CCN(CC)S(=O)(=O)c1ccc(-c2cn3ccc(C)cc3n2)cc1 | inactive | –
C[C@H](NC(=O)C1CCN(S(=O)(=O)c2ccccc2)CC1)C(=O)NCc1ccccc1 | inactive | –
COC(=O)C(C)n1cnc2c(nnn2-c2ccc(F)cc2)c1=O (stereo not drawn) | inactive | –
OC(c1nc2ccccc2[nH]1)C(O)C(O)C(O)c1nc2ccccc2[nH]1 (stereo not drawn) | inactive | –
Cc1onc(C(=O)Nc2ccc3c(c2)OCO3)c1[N+](=O)[O-] | inactive | –
COc1ccccc1C(=O)NC(=S)Nc1ccccc1N1CCCCC1 | inactive | –
O=c1[nH]c2ccccc2n2c(-c3ccccc3)nnc12 | 3.16 µM (active) | –
O=C(NC1CCN(C(=S)Nc2ccc(Cl)cc2)CC1)C1CCCCC1 | inactive | –
CC(C)[C@H](NC(=O)N1CCn2c1nc1ccccc12)C(=O)NCc1ccc2c(c1)OCO2 | inactive | –
COCCCNC(=S)NC(=O)c1ccc([N+](=O)[O-])cc1 | inactive | –
Cc1cnc(NC(=O)c2ccccn2)s1 | 15.8 µM (active) | –
CC1CCC2CCCCC2N1C(=O)c1cc([N+](=O)[O-])cc([N+](=O)[O-])c1 (stereo not drawn) | inactive | –
